Compounds with a hit are over-represented: about 4.5% of the library has one in this group of screens.
ssDAF12 agonist: activators of S. stercoralis DAF-12 nuclear receptor | HEK293 ssDAF-12/GRIP1 lit1-tk-luc reporter, luminescence; % of 3 µM dafachronic acid response | activation, % at 6.8 µM | 370,000 tested, 1% active | AID 652126;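 active = activation above the mean over all tested compounds plus 3 SD, cut at about 0.9% in these data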;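 note: 0% = DMSO-only wells and 100% = 3 µM delta7-dafachronic acid wells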
FXN GAA850 act: activators of GAA850 frataxin (FXN) promoter | HEK293 lucGAA850 FXN promoter luciferase reporter, 24 h; percent of 10 µM SAHA response | activation, % at 6 µM | 360,000 tested, 0.56% active | AID 540364;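 active = activation above the average of all compounds screened plus 3 SD, cutoff fixed separately per campaign, cut at about 7.5% in these data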;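 note: 0% = DMSO wells and 100% = 10 µM SAHA wells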
hgDAF-12 ag: agonists of H. glycines DAF-12 nuclear receptor. 370,000 tested, 1.8% active. HEK293 GAL4-hgDAF12 UAS-luciferase reporter, agonist luminescence; normalized to butyrate control. AID 687014. activation, % at 6.8 µM;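 active = activation above a cutoff set at the mean of all screened compounds plus 3 SD, cut at about 10% in these data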;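 note: 0% = DMSO wells and 100% = sodium butyrate wells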
DAX1 inh-1: NR0B1 (DAX1) inhibition; HEK293 Gal4-DAX1 luciferase reporter, luminescence; inhibition, % at 6.75 µM; 340,000 tested, 0.99% active; AID 504766;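 active = inhibition above the mean over all tested compounds plus 3 SD, cut at about 4.2% in these data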;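 note: 0% = DAX1-transfected cells with DMSO and 100% = empty-vector control cells with DMSO; inhibition shows as a rise in luminescence from relieved DAX1 repression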
Target sequence (P51843 207-470 limits assumed): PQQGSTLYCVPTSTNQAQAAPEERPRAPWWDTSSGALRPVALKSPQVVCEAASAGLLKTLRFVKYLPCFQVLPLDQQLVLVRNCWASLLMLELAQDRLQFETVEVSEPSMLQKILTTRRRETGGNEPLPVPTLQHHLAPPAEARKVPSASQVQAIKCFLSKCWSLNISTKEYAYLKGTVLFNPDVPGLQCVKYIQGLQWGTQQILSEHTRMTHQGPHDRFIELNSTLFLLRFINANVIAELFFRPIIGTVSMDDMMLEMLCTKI
DAX1 inh-2: DAX1 (NR0B1) inhibition, primary screen | HEK293T StAR-luciferase reporter, SF-1/DAX-1 repression relief | inhibition, % at 6.8 µM | 370,000 tested, 1.1% active | AID 652010;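 active = inhibition above the mean over all tested compounds plus 3 SD, cut at about 3.6% in these data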;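 note: 0% = DAX-1 cells with DMSO and 100% = cells lacking DAX-1 with DMSO; higher inhibition means more luminescence from relief of DAX-1 repression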
hcDAF-12 act: activates DAF-12 receptor from parasite H. contortus; HEK293 hcDAF-12 lit1-tk-luc reporter, luminescence; 0% DMSO, 100% Δ7-dafachronic acid; activation, % at 6.8 µM; AID 652067; 370,000 tested, 1.4% active;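 active = activation above the mean of all tested compounds plus 3 SD, cut at about 5.5% in these data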;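 note: 100% = response to 3 µM Δ7-dafachronic acid high control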
DAX1 inh confirm: NR0B1 (human) inhibition, confirmation; shares compounds with DAX1 inh-2; HEK293T StAR-promoter luciferase reporter, SF-1/DAX-1 repression; 2,400 tested, 87% active; inhibition, % at 6.8 µM;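 active = inhibition above the average of every tested compound plus 3 SD, cut at about 3.8% in these data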;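 note: 0% = DAX-1 cells with DMSO and 100% = no DAX-1 control cells with DMSO; active compounds raise luminescence by relieving repression of the StAR reporter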
SF1 AF2mut Luc: counter-screen for DAX1 inhibitors: nonselective inhibitors with SF-1 AF2 mutant; HEK293 StAR-luciferase, luminescence; inhibition, % at 6.8 µM; shares compounds with DAX1 inh-2; 2,400 tested, 78% active;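 active = inhibition above the mean of all tested compounds plus 3 SD, cut at about 3% in these data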;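 note: 0% = DAX-1 transfected cells with DMSO and 100% = cells without DAX-1 with DMSO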
LXRb hcDAF ctr: activates human LXR-beta, counter-screen for hcDAF-12 agonists | shares compounds with hcDAF-12 act | HEK293 Gal4-LXR tk-luc reporter, luminescence, 24 h; normalized: DMSO 0%, positive control 100% | activation, % at 6.8 µM | 3,400 tested, under 10 active;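 active = mean percent activation of the reporter above a cutoff set as the average over tested compounds plus their standard deviation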
Target sequence (P55055 whole entry, looked up, the tested form may be a part): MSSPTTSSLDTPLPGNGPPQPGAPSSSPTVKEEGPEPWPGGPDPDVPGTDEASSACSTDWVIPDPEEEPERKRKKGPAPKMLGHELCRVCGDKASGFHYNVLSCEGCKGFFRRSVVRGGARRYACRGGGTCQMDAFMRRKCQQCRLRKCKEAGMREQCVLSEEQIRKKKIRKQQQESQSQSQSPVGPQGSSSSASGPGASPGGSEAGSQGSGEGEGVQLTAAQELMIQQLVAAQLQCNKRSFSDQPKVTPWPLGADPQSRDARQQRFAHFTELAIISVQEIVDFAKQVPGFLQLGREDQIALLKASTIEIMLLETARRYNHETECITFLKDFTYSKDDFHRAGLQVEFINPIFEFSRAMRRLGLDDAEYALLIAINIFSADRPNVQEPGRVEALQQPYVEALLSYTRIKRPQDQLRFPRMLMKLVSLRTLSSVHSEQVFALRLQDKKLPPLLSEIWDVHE
hcDAF12 ag: hcDAF-12 agonism, confirmation assay. HEK293 hcDAF-12 lit1-tk-luc reporter, luminescence; % of Δ7-dafachronic acid response. AID 743032. shares compounds with hcDAF-12 act. 3,400 tested, 61% active. activation, % at 6.8 µM;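 active = mean activation across triplicate tests above the threshold derived from the earlier primary screen, cut at about 5.5% in these data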;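 note: 0% = DMSO only wells and 100% = 3 µM Δ7-dafachronic acid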
hgDAF12 conf: hgDAF-12 agonism, confirmation assay | shares compounds with hgDAF-12 ag | HEK293 GAL4-hgDAF12 luciferase reporter, agonist mode; percent of butyrate response | activation, % at 6.8 µM | 3,300 tested, 80% active;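 active = mean activation over triplicate wells above the hit cutoff derived from the earlier primary screen, cut at about 11% in these data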;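 note: 0% = DMSO low control and 100% = 2 mM sodium butyrate high control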
LXR ag 2: counter-screen for DAF-12 agonists: agonists of human LXR-beta; shares compounds with hgDAF-12 ag; HEK293 Gal4-LXR luciferase reporter, 24 h; activation, % at 6.8 µM; 3,300 tested, under 10 active; AID 743051;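 active = mean activation of the triplicate above a set limit carried over from the primary screen, none filed active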
* marks the source's active call; other numbers are inactive results; x = no result shown.

SMILES | ssDAF12 agonist | FXN GAA850 act | hgDAF-12 ag | DAX1 inh-1 | DAX1 inh-2 | hcDAF-12 act | DAX1 inh confirm | SF1 AF2mut Luc | hgDAF12 conf | LXR ag 2 | others
CC(On1c(-c2ccccc2)nc2ccc(Cl)cc21)C(=O)O (stereo not given) | -0.4 | 7.5 | 4.1 | 1.7 | 1.2 | 0.2 | x | x | x | x
COc1ccc(NC(=O)c2cccc(-c3ccc(O)cc3)c2)cn1 | -1.6 | -1.1 | -3.3 | -0.8 | -0.1 | -4.6 | x | x | x | x
CN(CCNC(=O)c1ccc(CS(=O)(=O)c2c(Cl)cccc2Cl)o1)CCc1ccccc1 | -1.0 | -0.4 | 1.6 | 0.0 | 0.4 | -2.7 | x | x | x | x
Cc1ccc(NC(=S)N2CCC(c3ccccc3)C2)c(Cl)c1 (stereo not given) | 1.1* | 1.2 | 18.8* | 0.4 | 5.1* | 5.0 | 10.9* | 4.8* | 12.7* | 0.8
NC(=O)c1ccccc1N/C=C/C(=O)c1ccccc1 | 0.1 | 4.5 | 13.3* | 1.5 | 5.8* | 5.2 | 11.9* | 5.4* | 16.0* | 0.8
O=C(NC(=S)Nc1ccccc1)c1ccc(Br)o1 | -0.6 | 5.1 | 17.1* | 2.3 | 1.6 | 7.9* | x | x | 13.3* | 0.4 | LXRb hcDAF ctr=0.7;hcDAF12 ag=7.6*
O=C(Nc1cccc(F)c1)OC1CC2CC1[C@H]1CCCCN1[C@H]2Cc1ccccc1 (stereo not given in full) | -0.5 | x | -1.7 | x | 0.2 | -0.1 | x | x | x | x
CC(=O)Nc1ccc(NC(=O)CNC(=O)COc2ccccc2)cc1 | -0.5 | 0.7 | 0.8 | 1.7 | -0.6 | -0.6 | x | x | x | x
c1ccc(Cc2c(C3CCCCC3)nc3c4ccccc4ccn23)cc1 | 2.1* | x | 18.1* | x | 6.1* | 10.7* | 6.1* | 4.0* | 20.0* | 0.6 | LXRb hcDAF ctr=0.8;hcDAF12 ag=8.0*
COc1ccc(CN=C2Nc3ccccc3CS2)cc1 | 1.2* | 7.1 | 14.2* | -0.1 | 4.7* | 4.9 | 10.8* | 7.2* | 17.2* | 0.9
CC(=O)N(c1ccccc1)c1nnc(-c2cnc(C)cn2)s1 | -0.4 | 5.5 | 14.1* | 2.5 | 8.4* | 5.5 | 9.5* | 9.2* | 10.8* | 0.5
O=C(CCc1ccccc1)Nc1cc2c(cc1C(=O)O)OCCCO2 | -0.5 | 0.3 | 0.4 | 0.3 | -0.8 | -2.0 | x | x | x | x
Cc1ccc(-n2ncc3c(NCc4cccnc4)ncnc32)cc1C | -0.8 | 5.0 | 5.0 | 0.7 | 0.5 | 0.4 | x | x | x | x
Cc1nc(Nc2ccc(S(N)(=O)=O)cc2)sc1-c1ccccc1 | -1.1 | 1.9 | 3.8 | -0.7 | 0.3 | -2.8 | x | x | x | x
Cc1ccc(NC(=O)c2ccccn2)c(Br)c1 | 3.1* | 2.1 | 18.9* | 6.4* | 8.5* | 9.9* | 15.4* | 11.8* | 17.9* | 0.9 | LXRb hcDAF ctr=1.4;hcDAF12 ag=7.9*
c1ccc(CSc2ncnc3c2ncn3C2CCCCO2)cc1 (stereo not given) | 0.1 | 3.4 | 14.2* | 3.6 | 5.1* | 2.2 | 6.3* | 3.5* | 12.0* | 0.5
Nc1c(-c2ccccc2)cnn1-c1cccc(Cl)c1 | -0.2 | 2.9 | 15.0* | 3.6 | 2.5 | 7.1* | x | x | 16.6* | 0.7 | LXRb hcDAF ctr=0.9;hcDAF12 ag=4.2
CCOc1cccc(/C=N/NC(=O)c2ccc3c(c2)OCCO3)c1O | -0.5 | -7.9 | -8.4 | -3.8 | -1.9 | 0.2 | x | x | x | x
O=C(CN[C@@H](Cc1c[nH]c2ccccc12)C(=O)NCCc1c[nH]c2ccccc12)NC1CCCCC1 | -0.5 | x | -0.2 | x | x | 3.7 | x | x | x | x
COc1cc(/C=C2/SC(=S)N(Cc3ccccc3)C2=O)ccc1OCC(=O)O | -1.4 | -1.5 | 1.1 | 0.7 | 0.6 | -0.9 | x | x | x | x
O=C(N/N=C/c1ccccc1[N+](=O)[O-])c1ccc2c(c1)OCCO2 | 0.9 | 0.9 | 23.8* | -5.5 | 5.6* | 6.2* | 10.8* | 4.8* | 15.4* | 1.0
C[C@@H]1CNC(=O)c2c(C(=O)N(C)Cc3ccccc3)ncn21 | 0.0 | x | 3.0 | x | 0.3 | 0.7 | x | x | x | x
O=C(OCc1nc2ccccc2s1)c1ccccc1O | 0.0 | 0.9 | 6.2 | 0.3 | 3.6 | 3.3 | x | x | x | x
CC(=O)c1c(C)[nH]c(C(=O)Nc2cc(S(=O)(=O)N3CCCCC3)ccc2C)c1C | -1.1 | 0.0 | -3.4 | -0.2 | -0.7 | -0.6 | x | x | x | x
O=C(c1ccccc1)c1coc(-c2ccccc2)c1 | 0.7 | 2.7 | 14.2* | 2.3 | 7.5* | 5.3 | 14.4* | 5.0* | 20.6* | 1.1
SMILES | ssDAF12 agonist | FXN GAA850 act | hgDAF-12 ag | DAX1 inh-1 | DAX1 inh-2 | hcDAF-12 act | DAX1 inh confirm | SF1 AF2mut Luc | hgDAF12 conf | LXR ag 2 | others
CN1CCN(c2ccc(-c3csc(N4CCC(C(N)=O)CC4)n3)cc2)CC1 | -2.5 | x | -4.9 | x | x | -4.2 | x | x | x | x
Nc1ccc2nc(-c3cccnc3)[nH]c2c1 | 0.0 | 0.1 | -1.1 | 0.2 | 0.1 | -0.9 | x | x | x | x
Cn1ccc(C(=O)Nc2ccc(Br)cc2Br)n1 | 0.7 | 4.6 | 19.6* | 3.4 | 4.9* | 7.7* | 11.3* | 6.6* | 13.0* | 0.9 | LXRb hcDAF ctr=1.0;hcDAF12 ag=2.9
COc1ccccc1N1CCN(/N=C/c2ccc([N+](=O)[O-])cc2)CC1 | -0.7 | 4.6 | 4.1 | 2.9 | 0.4 | -0.3 | x | x | x | x
Cn1c(NC(=O)CCC2CCCCC2)cc(=O)n(C)c1=O | -0.5 | 3.5 | 13.7* | 3.1 | 5.6* | 5.5 | 12.0* | 6.0* | 11.8* | 0.7
CCOc1ccccc1C(=O)Nc1ccc2nc(C)[nH]c(=O)c2c1 | -1.0 | x | 1.8 | x | -1.1 | -2.0 | x | x | x | x
CC(NC(=O)c1cc(COc2ccccc2)on1)c1nccs1 (stereo not given) | 0.5 | 2.9 | 20.4* | 2.1 | 7.3* | 7.9* | 8.3* | 5.2* | 19.0* | 0.8 | LXRb hcDAF ctr=0.8;hcDAF12 ag=6.0*
CN(c1ccccc1C(=O)Nc1ccc2c(c1)OCO2)S(C)(=O)=O | -0.8 | 2.9 | 1.5 | 2.7 | -0.1 | -0.7 | x | x | x | x
